PubChem BioAssay (NCI)
About 79,000 compounds went through this panel and 15% of them were active in at least one assay; those are over-represented in the sample as a whole. Activity calls are given as the source filed them. Cut-off read from the data, not from the text of the source: active = growth inhibition above about 70%; inactive = the rest.

What was measured:
[1] = NCI Yeast Anticancer Drug Screen. Data for the rad14 strain (AID 159);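 note: 0% = growth of vehicle-treated control cultures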; settings: S. cerevisiae rad14 strain growth inhibition, stronger effect = higher value
How it was run: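 Screen for anticancer potential: a yeast strain altered in DNA damage repair is grown with compound, and reduced growth is quantified against vehicle controls.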

[2] = NCI Yeast Anticancer Drug Screen. Data for the sgs1 mgt1 strain (AID 161);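 note: 0% = growth of cultures given vehicle only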; settings: S. cerevisiae sgs1 mgt1 strain, stronger effect = higher value
How it was run: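 Genetically altered yeast, compound exposure, growth inhibition relative to vehicle.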

[3] = NCI Yeast Anticancer Drug Screen. Data for the CLN2oe strain (AID 163);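 note: 0% = growth of vehicle-only control cultures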; settings: S. cerevisiae CLN2oe strain, stronger effect = higher value
How it was run: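 Read-out: yeast growth inhibition, expressed relative to vehicle-only controls. The strain bears an engineered cell-cycle alteration.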

[4] = NCI Yeast Anticancer Drug Screen. Data for the cln2 rad14 strain (AID 165);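 note: 0% = growth equal to vehicle treated cultures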; settings: S. cerevisiae cln2 rad14 strain, stronger effect = higher value
How it was run: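 cln2 rad14 yeast strain; compound exposure; growth inhibition read vs vehicle controls.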

[5] = NCI Yeast Anticancer Drug Screen. Data for the bub3 strain (AID 167); settings: S. cerevisiae bub3 mutant strain, stronger effect = higher value
How it was run: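 Screening used yeast with an engineered genetic alteration affecting cell cycle control. Compound-exposed cultures were compared with vehicle cultures, and reduced growth was taken as inhibition.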

[6] = NCI Yeast Anticancer Drug Screen. Data for the wt2 strain (AID 169);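 note: 0% = growth of vehicle-treated yeast cultures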; settings: S. cerevisiae wt2 strain growth inhibition, stronger effect = higher value
How it was run: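 Read-out: growth inhibition versus vehicle-treated control cultures after compound exposure of the yeast strain.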

[7] = NCI Yeast Anticancer Drug Screen. Data for the mlh1 strain (AID 171);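 note: 0% = growth of vehicle-treated control cultures of the same strain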; settings: S. cerevisiae mlh1 strain growth inhibition, stronger effect = higher value
How it was run: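 Read-out: growth inhibition versus vehicle controls. Strain: engineered yeast with a defined DNA repair or cell cycle defect, compound-treated.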

[8] = NCI Yeast Anticancer Drug Screen. Data for the sgs1 strain (AID 173);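 note: 0% = growth of vehicle-only control cultures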; settings: S. cerevisiae sgs1 mutant, stronger effect = higher value
How it was run: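 Read-out: yeast growth inhibition relative to vehicle controls, following compound exposure of a strain with a defined DNA repair/cell cycle alteration.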

[9] = NCI Yeast Anticancer Drug Screen. Data for the mlh1 rad18 strain (AID 175); settings: S. cerevisiae mlh1 rad18 strain growth inhibition, stronger effect = higher value
How it was run: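 Yeast w/ defined DNA-repair lesions; compound exposure; growth vs vehicle controls → % inhibition.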

[10] = NCI Yeast Anticancer Drug Screen. Data for the rad18 strain (AID 177); settings: S. cerevisiae rad18 mutant growth inhibition, stronger effect = higher value
How it was run: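 Readout: growth inhibition vs vehicle controls. Cells: genetically altered yeast strain, DNA repair defect.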

[11] = NCI Yeast Anticancer Drug Screen. Data for the rad52 strain (AID 147);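 note: 0% = growth of vehicle-treated control cultures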; settings: S. cerevisiae rad52 mutant growth inhibition, stronger effect = higher value
How it was run: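 Read-out: growth inhibition versus vehicle-treated controls. Cells were a DNA repair-deficient yeast strain treated with compounds.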

[12] = NCI Yeast Anticancer Drug Screen. Data for the rad50EPP+ strain (AID 151);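 note: 0% = growth of vehicle-treated control cultures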; settings: S. cerevisiae rad50 mutant strain, stronger effect = higher value
How it was run: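 Growth inhibition read against vehicle controls in rad50EPP+ yeast, a strain altered in DNA damage repair, after compound exposure.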

[13] = NCI Yeast Anticancer Drug Screen. Data for the rad50 strain (AID 155);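 note: 0% = growth of vehicle-only cultures of the same strain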; settings: S. cerevisiae rad50 strain growth inhibition, stronger effect = higher value
How it was run: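 Relative growth inhibition (compound vs vehicle) was measured in yeast with a defined repair-gene alteration.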

[14] = NCI Yeast Anticancer Drug Screen. Data for the mec2-1 strain (AID 157); settings: S. cerevisiae mec2-1 strain, stronger effect = higher value
How it was run: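 Yeast mec2-1 mutant treated with compound. Readout: growth inhibition vs vehicle controls.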

[15] = at 5.0 µM (retest, dose inferred, filed as 0.5)
[16] = at 50.0 µM (retest, dose inferred, filed as 5.0)

Measured: growth inhibition

Cc1ccc(Nc2n[nH]c(=S)s2)cc1
inactive: [2]; [15] 1% | [3]; at 1.2 µM 11% | [3]; at 3.7 µM 2% | [3]; at 11.0 µM 3% | [3]; at 33.0 µM 40% | [4]; [15] 60% | [5]; at 1.2 µM 1% | [5]; at 3.7 µM -12% | [5]; [15] 45% | [5]; at 11.0 µM -3% | [5]; at 33.0 µM 53% | [6]; at 1.2 µM -12% | [6]; at 3.7 µM -6% | [6]; at 11.0 µM -17% | [6]; at 33.0 µM 47% | [7]; at 1.2 µM -10% | [7]; at 3.7 µM -34% | [7]; at 11.0 µM -23% | [7]; at 33.0 µM 29% | [8]; at 1.2 µM -34% | [8]; at 3.7 µM -36% | [8]; at 11.0 µM -25% | [8]; at 33.0 µM 41% | [9]; [15] 36% | [9]; [16] 60% | [10]; at 1.2 µM -17% | [10]; at 3.7 µM -10% | [10]; at 11.0 µM 0%
active: [1]; at 100.0 µM 95% | [2]; [16] 91% | [3]; at 100.0 µM 91% | [4]; [16] 94% | [5]; [16] 91% | [5]; at 100.0 µM 93% | [6]; at 100.0 µM 92% | [7]; at 100.0 µM 92% | [8]; at 100.0 µM 88% | [9]; at 50.0 µM 85.7% | [10]; at 33.0 µM 80% | [10]; at 100.0 µM 94%

Nc1nc(N)c2c(n1)CCC(S(=O)(=O)c1ccc3ccccc3c1)C2 (stereo not drawn)
active: [13]; [16] 72% | [14]; [15] 83% | [14]; at 33.0 µM 80% | [14]; [16] 91% | [14]; at 50.0 µM 84.9% | [14]; at 100.0 µM 80%
inactive: [11]; at 1.2 µM 26% | [11]; at 3.7 µM 44% | [11]; at 11.0 µM 54% | [11]; at 33.0 µM 62% | [11]; at 100.0 µM 65% | [12]; at 1.2 µM 23% | [12]; at 3.7 µM 35% | [12]; at 11.0 µM 39% | [12]; at 33.0 µM 40% | [12]; at 100.0 µM 40% | [13]; at 1.2 µM -3% | [13]; at 3.7 µM 13% | [13]; [15] 56% | [13]; at 11.0 µM 32% | [13]; at 33.0 µM 45% | [13]; at 50.0 µM 49.2% | [13]; at 100.0 µM 54% | [14]; at 1.2 µM 14% | [14]; at 3.7 µM 46% | [14]; at 11.0 µM 65% | [1]; at 1.2 µM -2% | [1]; at 3.7 µM -6% | [1]; at 11.0 µM -11% | [1]; at 33.0 µM -8% | [1]; at 100.0 µM -4% | [2]; [15] 49% | [2]; [16] 60% | [2]; at 50.0 µM 36% | [3]; at 1.2 µM -3% | [3]; at 3.7 µM 6% | [3]; at 11.0 µM 0% | [3]; at 33.0 µM 8% | [3]; at 100.0 µM 6% | [5]; at 1.2 µM -41% | [5]; at 3.7 µM -27% | [5]; [15] 32% | [5]; at 11.0 µM -27% | [5]; at 33.0 µM 3% | [5]; [16] 30% | [5]; at 50.0 µM -7.8% | [5]; at 100.0 µM 2% | [6]; at 1.2 µM -35% | [6]; at 3.7 µM -8% | [6]; at 11.0 µM 1% | [6]; at 33.0 µM 5% | [6]; at 100.0 µM 23% | [7]; at 1.2 µM -5% | [7]; at 3.7 µM 3% | [7]; at 11.0 µM 8% | [7]; at 33.0 µM 10% | [7]; at 100.0 µM 9% | [8]; at 1.2 µM 16% | [8]; at 3.7 µM 45% | [8]; at 11.0 µM 55% | [8]; at 33.0 µM 56% | [8]; at 100.0 µM 44% | [9]; [15] 48% | [9]; [16] 54% | [9]; at 50.0 µM 13.6% | [10]; at 1.2 µM 7% | [10]; at 3.7 µM 1% | [10]; at 11.0 µM 8% | [10]; at 33.0 µM 20% | [10]; at 100.0 µM 22%

CCOC(=O)Nc1ccc2c(c1)Cc1ccccc1-2
inactive: [11]; at 1.2 µM -11% | [11]; at 3.7 µM -10% | [11]; at 11.0 µM -7% | [11]; at 33.0 µM -5% | [11]; at 100.0 µM -5% | [12]; at 1.2 µM -6% | [12]; at 3.7 µM -13% | [12]; at 11.0 µM 15% | [12]; at 33.0 µM 21% | [12]; at 100.0 µM 21% | [13]; at 1.2 µM -15% | [13]; at 3.7 µM -14% | [13]; [15] 4% | [13]; at 11.0 µM -23% | [13]; at 33.0 µM -22% | [13]; [16] 2% | [13]; at 50.0 µM -9.4% | [13]; at 100.0 µM -9% | [14]; at 1.2 µM -4% | [14]; at 3.7 µM -4% | [14]; [15] 1% | [14]; at 11.0 µM -6% | [14]; at 33.0 µM -5% | [14]; [16] 12% | [14]; at 50.0 µM -5.5% | [14]; at 100.0 µM -2% | [1]; at 1.2 µM 0% | [1]; at 3.7 µM -8% | [1]; at 11.0 µM 1% | [1]; at 33.0 µM 1% | [1]; at 100.0 µM 3% | [2]; [15] 4% | [2]; [16] 8% | [2]; at 50.0 µM 5.6% | [3]; at 1.2 µM -9% | [3]; at 3.7 µM -12% | [3]; at 11.0 µM -13% | [3]; at 33.0 µM -12% | [3]; at 100.0 µM -7% | [4]; [15] -8% | [4]; [16] -3% | [4]; at 50.0 µM -19% | [5]; at 1.2 µM 35% | [5]; at 3.7 µM 28% | [5]; [15] 49% | [5]; at 11.0 µM 21% | [5]; at 33.0 µM 21% | [5]; at 100.0 µM 26% | [6]; at 1.2 µM 5% | [6]; at 3.7 µM 9% | [6]; at 11.0 µM 14% | [6]; at 33.0 µM 19% | [6]; at 100.0 µM 14% | [7]; at 1.2 µM -14% | [7]; at 3.7 µM -8% | [7]; at 11.0 µM -7% | [7]; at 33.0 µM -7% | [7]; at 100.0 µM -5% | [9]; [15] -11% | [9]; [16] -25% | [9]; at 50.0 µM 16.4% | [10]; at 1.2 µM -11% | [10]; at 3.7 µM -7% | [10]; at 11.0 µM -4% | [10]; at 33.0 µM -6% | [10]; at 100.0 µM -10%
active: [5]; [16] 88% | [5]; at 50.0 µM 87.2%
